Measurements taken from PubChem BioAssay AID1851 (National Center for Advancing Translational Sciences (NCATS), 2009).
About 5,800 (36%) of roughly 16,000 compounds were called active. Not shown: some 23% with an inconclusive outcome. The list shows a part of the results. Values without a mark were called inactive. Calls come from the whole dose curve; as a rule, active = well fitted curve in the direction sought with a large enough effect; inconclusive = small, poorly fitted or top-dose-only effect, or effect the other way; inactive = no such curve, though single readings can be large or run the other way.

molecular target: Cytochrome P450 2C19 (Homo sapiens) (UniProt P33261); experiment: Cytochrome panel assay with activity outcomes; settings: recombinant CYP, pro-luciferin dealkylation, luminescence, p450-cyp2c19; series mostly up to 57.1 µM
% is set by controls: 0 for no effect and ±100 for the full control effect.

Chain of Cytochrome P450 2C19 (Homo sapiens) (P33261 whole entry, looked up): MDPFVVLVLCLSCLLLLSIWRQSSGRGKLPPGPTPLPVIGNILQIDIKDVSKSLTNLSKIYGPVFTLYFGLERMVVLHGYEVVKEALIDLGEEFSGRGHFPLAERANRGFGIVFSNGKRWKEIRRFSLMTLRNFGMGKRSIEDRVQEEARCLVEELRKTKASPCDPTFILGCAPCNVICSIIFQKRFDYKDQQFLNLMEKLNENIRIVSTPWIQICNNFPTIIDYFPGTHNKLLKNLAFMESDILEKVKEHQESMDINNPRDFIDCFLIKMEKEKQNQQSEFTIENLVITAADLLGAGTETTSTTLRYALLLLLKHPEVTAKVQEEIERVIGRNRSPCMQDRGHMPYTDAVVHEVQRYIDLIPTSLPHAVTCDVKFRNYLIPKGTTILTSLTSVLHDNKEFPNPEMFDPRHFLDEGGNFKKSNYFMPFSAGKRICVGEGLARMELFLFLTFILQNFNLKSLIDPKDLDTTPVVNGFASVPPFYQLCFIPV

SMILES	AC50	activity, negative = inhibition
N#CC(CC(=O)O)=C(c1ccccc1)c1ccccc1	–	5.19% [at 11.4 µM]
COc1ccc(CCN(C)CCc2ccc(OC)c(OC)c2)cc1OC	inactive	–
Cn1c(SCC(=O)N/N=C/C=C\c2ccco2)nc2ccccc21	14.1 µM (active)	–
N#Cc1c(NC(=O)C2CC(c3ccccc3Cl)=NO2)sc2c1CCC2 (centres undefined)	2 µM (active)	–
CC(C)CCNC(=S)NC1CCCC1	10 µM (active)	–
COc1ccc(NC(=O)NCc2cccn2C)c(OC)c1	6.31 µM (active)	–
CCOc1cc(/C=C2/SC(=O)N(CC(=O)N3CCc4ccccc4C3)C2=O)ccc1OCC(=O)O	inactive	–
CCSC(=N)N	inactive	–
COc1ccc(CCN(C)CCC(=O)Nc2c(C)cc(C)cc2C)cc1OC	inactive	–
CS(=O)(=O)N1CCC2(CC1)CN(C(=O)Nc1cccc(C#N)c1)C2	inactive	–
CN(C)CC(O)COc1cccc(OCC(O)CN(C)C)c1 (centres undefined)	inactive	–
Cc1cc(SCC(=O)c2ccccc2)nc(SCC(=O)c2ccccc2)n1	2 µM (active)	–
CCN(CC)CCN1C(=O)c2cccc3cc(N)cc(c23)C1=O	–	44.4% [at 11.4 µM]
COCCNC(=O)c1onc(CSc2ccc(Cl)cc2)c1C(=O)O	3.55 µM (active)	–
CCNC(=S)NNC(=O)CCn1c2ccccc2c2ccccc21	5.01 µM (active)	–
COc1cc(/C=N/NC(=O)c2ccncc2)ccc1OC(=O)c1ccc([N+](=O)[O-])cc1	14.1 µM (active)	–
CNC(=O)c1ccc(-c2sc3nc(N4CCOCC4)c4c(c3c2N)CC(C)(C)OC4)o1	11.2 µM (active)	–
O=C1C(Cc2ccccc2)NC(=S)N1c1ccccc1 (centres undefined)	3.16 µM (active)	–
COc1cc(CNC2CCCC2)cc(Cl)c1OCc1ccccc1Cl	2.24 µM (active)	–
CCOC(=O)C1CCN(Cc2cnc(Oc3ccc(OC)cc3)s2)CC1	7.94 µM (active)	–
CC(C)[C@H](Sc1nc(N)nc2nc[nH]c12)C(=O)O	–	22.9% [at 11.4 µM]
Cc1cc(NC(=O)C2=C(O)c3ccccc3S(=O)(=O)N2C)no1	inactive	–

SMILES	AC50	activity, negative = inhibition
COCCn1c(=O)c(C)nc2cnc(N3CCN(C)CC3)nc21	inactive	–
COc1cc(/C=C(/NC(=O)c2ccccc2)C(=O)Nc2ccccc2)c([N+](=O)[O-])cc1OC	15.8 µM (active)	–
CC12CS(=O)(=O)CC1SC(=S)N2c1ccccn1 (centres undefined)	inactive	–
Cc1ccc(S(=O)(=O)NC(=O)OC23COCN2COC3)cc1	–	12.8% [at 11.4 µM]
Cc1cccc(CNc2ccnc(-c3ccccc3CN(C)C)n2)c1	inactive	–
CCNc1ncc2nc(-c3ccc(F)cc3)c(=O)n(CCC#N)c2n1	inactive	–
CNC(=O)/C=C1\NC(C)(C)Cc2c1ccc1ccccc21	2.51 µM (active)	–
Cc1ccc(N2C(=O)c3n[nH]c(C)c3C2c2ccccn2)cc1 (centres undefined)	inactive	–
Cc1ccc(NC(=O)c2ccccc2C(=O)O)cc1C	–	-34.4% [at 11.4 µM]
Cc1ccc(/C=C2\OC(=O)c3ccccc32)cc1	8.91 µM (active)	–
O=[N+]([O-])c1cc(C(F)(F)F)ccc1NCCCCNS(=O)(=O)c1ccc2ccccc2c1	1.78 µM (active)	–
CC(=O)N1CCC2(CCCN(Cc3nccs3)C2)CC1	5.01 µM (active)	–
COCCn1c(=O)c(-c2ccc(Cl)cc2)nc2cnc(N3CCOCC3)nc21	inactive	–
CCOC(=O)c1ccc(S(=O)(=O)N2CCN(C)CC2)cc1	inactive	–
O=C(CN(c1ccccc1)S(=O)(=O)c1ccccc1[N+](=O)[O-])NN=C1CCCCCCC1	0.794 µM (active)	–
Cc1ccc2c(c1)C1(SCCS1)C(=O)N2	25.1 µM (active)	–
COc1ccc(NC2=NC(=S)N(c3ccc(C)cc3)C23CCCCC3)cc1	inactive	–
CCC[C@@H]1C[C@@]1(CCC)C(NC(=O)OCc1ccccc1)c1ccc(-c2ccccc2)cc1 (some centres undefined)	1.26 µM (active)	–
CCC(C)Nc1c([N+](=O)[O-])cc(C)cc1[N+](=O)[O-] (centres undefined)	7.94 µM (active)	–
Cc1ccc(OCCCC(=O)N2CCOCC2)cc1	1.41 µM (active)	–
Cc1onc(-c2ccccc2Cl)c1C(=O)Nc1nnc(Cc2ccc(Cl)cc2)s1	15.8 µM (active)	–
Cc1ccccc1C(=O)Nc1ccc(N2CCOCC2)nc1	inactive	–

SMILES	AC50	activity, negative = inhibition
COc1ccccc1CN1CCCC2(CCN(C(=O)c3cnccn3)CC2)C1	inactive	–
O=C1c2ccccc2C(=O)c2c(NC3CCCCC3)ccc(Nc3ccc(S(=O)(=O)O)cc3)c21	3.98 µM (active)	–
CC(C)N1CCN(c2ccncc2S(=O)(=O)N2CCCCC2)CC1	–	-23.9% [at 11.4 µM]
CCOc1ccc(NC(=O)N(C2CCCCC2)C(C)c2ccncc2)cc1 (centres undefined)	7.08 µM (active)	–
NC(=O)C1(N2CCCCC2)CCN(C(=S)Nc2ccc(Cl)cc2)CC1	3.16 µM (active)	–
C/C(CCN1CCc2nc(-c3ccccc3)c(-c3ccccc3)cc2C1)=N\O[C@@H](C)CN1CCCCc2nc(C)c(C)cc21	–	-15.5% [at 11.4 µM]
CCCCOc1cc(C[C@@H]2CNC(=O)N2)ccc1OC	inactive	–
Cc1ccc(C)c(-n2c(Cc3cc(=O)[nH]c(=O)[nH]3)nnc2SCC(=O)NCC2CCCO2)c1 (centres undefined)	inactive	–
CC(C)(C)c1ccc(O)c(CN(Cc2c(O)ccc3ccccc23)C2CCCCC2)c1	2 µM (active)	–
Cc1nn(CC(O)COc2ccc3c(c2)CCC3)c(C)c1Br (centres undefined)	2 µM (active)	–
N#Cc1cccc(NC(=O)N2CCCC3(CCN(C(=O)c4cccc(F)c4)CC3)C2)c1	inactive	–
N#Cc1c(N)nc2c(c1-c1cccc(O)c1)CCCCCC2	7.08 µM (active)	–
Nc1nc(C(=O)O)c(N=Nc2ccccc2)c(=O)[nH]1	–	-7.57% [at 11.4 µM]
O=C(COC(=O)c1cccc(S(=O)(=O)N2CCN(c3ccccc3)CC2)c1)NCc1ccco1	0.708 µM (active)	–
CC(C)CN1CCCC2(CCN(C(=O)c3cccn3C)CC2)C1	inactive	–
O=S(=O)(c1ccccc1)N1CCC2(CCN(Cc3ccncc3)CC2)CC1	inactive	–
O=C(Cn1cnc2ccccc2c1=O)Nc1nnc(SCc2ccccc2)s1	15.8 µM (active)	–
CC(C)c1ccc2nc3sc(C(=O)N4CCc5ccccc5C4)c(N)c3cc2c1	3.55 µM (active)	–
O=C(Cc1ccc(Cl)cc1)N1CCN(C(=O)c2ccco2)CC1	7.94 µM (active)	–
NC(=O)NC(=O)CSc1nnc(-c2ccco2)n1Cc1ccccc1	inactive	–
